Experimental data taken from PubChem BioAssay (NCATS).
Where “and” joins values, the source holds several entries; their conditions need not be identical. Equal values may be shown once. Results filed as inconclusive are left out. Calls of active or inactive are those of the source. Unless noted, calls come from the whole dose curve; as a rule, active = well fitted curve in the direction sought with a large enough effect; inconclusive = small, poorly fitted or top-dose-only effect, or another doubt; inactive = no such curve, though single readings can be large; an effect the other way counts as inactive or inconclusive.

Assays:
[1] = qHTS profiling of the MIPE4 collection as inhibitors of Plasmodium falciparum (HB3) proliferation (AID 743347; call rule not given here;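 note: plate controls were DMSO vehicle wells for no effect and artemisinin wells for full effect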); conditions: P. falciparum HB3 in erythrocytes, SYBR Green DNA, 72 h; at 28.5 µM (top of the series) unless noted
Method in brief: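 Erythrocytes infected with P. falciparum (0.3% parasitemia, 2.5% hematocrit) incubated with compounds 72 h at 37 C, 5% CO2. Lysis with saponin/Triton buffer containing SYBR Green I, overnight at room temperature in the dark; DNA fluorescence (485/535 nm) normalised to 0.29 uM artemisinin and DMSO.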

[2] = molecular target: Cytochrome P450 3A4 (Homo sapiens) (UniProt P08684); test: qHTS Assay for Activators of Cytochrome P450 3A4 (AID 885); note: nearly all actives have a fitted effect of over 65% in size
Method in brief: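 Steps: enzyme/substrate mix dispensed; compound added, 10 min RT; NADPH regeneration solution added, 60 min RT; luciferin detection buffer stops reaction; 20 min later luminescence measured.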

[3] = qHTS for differential inhibitors of proliferation of Plasmodium falciparum line W2 (AID 1883); conditions: Potency: Plasmodium falciparum W2 proliferation inhibition;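 note: potency is the fitted concentration of half-maximal effect; parasites grown with compound for 72 h before lysis and staining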
[4] = Cell Viability - N2a (AID 540); conditions: N2a mouse neuroblastoma cell viability; at 92.2 µM (top of the series);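 note: cells exposed to compound for 40 h at 37 °C; plate controls were DMSO alone for no effect and tamoxifen control for full effect; nearly all actives have a fitted effect of over 45% in size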
Method in brief: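 First, 1500 N2a cells per well incubate 5 hr at 37 °C; next, compounds are added and incubated 40 hr at 37 °C; finally CellTiter-Glo is added and luminescence read after 20 min, with AC50 derived by Hill modeling.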

[5] = Cell Viability - NIH 3T3 (AID 541); conditions: NIH 3T3 cell viability, qHTS; at 92.2 µM (top of the series);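 note: cells exposed to compound for 40 hours; plate controls were DMSO alone for no effect and tamoxifen positive control for full effect; nearly all actives have a fitted effect of over 25% in size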
Method in brief: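 AC50 values reflect concentration-dependent loss of intracellular ATP in NIH 3T3 cells after 40 hr treatment in complete culture medium, quantified by luciferase-based luminescence.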

[6] = Cell Viability - Renal Proximal Tubule (AID 545);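 note: cells exposed to compound for 40 hours; 0% = DMSO only and -100% = 100 µM tamoxifen; nearly all actives have a fitted effect of over 40% in size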
Method in brief: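 Cytotoxicity is scored as a concentration-dependent drop in cellular ATP in primary rat renal proximal tubule cells exposed for 40 hr. AC50 derives from Hill modelling.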

[7] = Cell Viability - LYMP2-002 (AID 977);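 note: plate controls were DMSO only for no effect and 92 µM tetraoctylammonium bromide for full effect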
Method in brief: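 Luminescent ATP readout (CellTiter-Glo, 30 min room temperature) after 24 h compound exposure at 37 C of a human lymphoblastoid line, 2500 cells/well. AC50 values derived by standard Hill fitting of qHTS concentration-response data.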

[8] = Cell Viability - LYMP2-006 (AID 978);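 note: cells exposed to compound for 24 hours; % is set by controls: 0 for no effect and ±100 for the full control effect; nearly all actives have a fitted effect of over 60% in size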
Method in brief: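 Concentration-dependent loss of intracellular ATP in a human lymphoblastoid line after 24 hr treatment at 37 C was measured by CellTiter-Glo luminescence, with AC50 values obtained from standard Hill-equation modelling.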

[9] = Cell Viability - LYMP2-008 (AID 980); note: % is set by controls: 0 for no effect and ±100 for the full control effect; nearly all actives have a fitted effect of over 60% in size
Method in brief: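 Acute cytotoxicity is scored as concentration-dependent loss of cellular ATP in a human lymphoblastoid line after 24 hr treatment at 37 C. ATP is quantified by luciferase luminescence.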

[10] = Cell Viability - LYMP2-010 (AID 981);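 note: cells exposed to compound for 24 hours at 37 °C; nearly all actives have a fitted effect of over 55% in size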; note: potency is the fitted concentration of half-maximal effect
Method in brief: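 Acute toxicity is scored as a concentration-dependent loss of cellular ATP in human lymphoblastoid cells after 24 hr compound exposure in complete medium. Tetraoctylammonium bromide is the positive control.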

[11] = Cell Viability - LYMP2-026 (AID 989); note: % is set by controls: 0 for no effect and ±100 for the full control effect; nearly all actives have a fitted effect of over 50% in size
Method in brief: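 Concentration-dependent loss of intracellular ATP in human lymphoblastoid cells after 24 hr at 37 C, quantified by luciferase luminescence. AC50 derived from standard Hill equation.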

[12] = Cell Viability - LYMP1-002 - Assay at 40 hr (AID 994); note: nearly all actives have a fitted effect of over 60% in size; note: potency is the fitted concentration of half-maximal effect
Method in brief: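 Viability in the human lymphoblastoid line was measured as intracellular ATP via CellTiter-Glo after 40 hr compound exposure. Tetraoctylammonium bromide served as positive control.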

[13] = qHTS Assay for Identification of Small Molecule Inducers of Hypoxia Response (AID 2120; active = well fitted curve in the direction sought with a large enough effect in the signal ratio, with a control signal flat, not every such curve was filed as active; the % refers to the signal ratio; note: 0% is about no effect)
Method in brief: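 Induction of beta-lactamase reporter activity was measured in CellSensor HRE-bla ME-180 cells after 17 h compound treatment at 37 degrees C, using CCF4 substrate and the 460nm/530nm emission ratio to derive AC50 values.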

[14] = molecular target: Glucocorticoid receptor (Homo sapiens) (UniProt P04150); test: qHTS assay for small molecule antagonists of glucocorticoid receptor signaling (AID 588533; active = well fitted inhibition curve with a large enough effect in the signal ratio, with a control signal flat, not every such curve was filed as active; the % refers to the signal ratio;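 note: cells stimulated with 2 nM dexamethasone as agonist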; note: potency is the fitted concentration of half-maximal effect)
Method in brief: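 Antagonist-mode qHTS: compound titrations added to GRE-bla HeLa cells, then dexamethasone 2 nM final; 18 h, 37 C. CCF4 FRET fluorescence normalized to dexamethasone and DMSO; IC50 from Hill fit.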

[15] = molecular target: Peroxisome proliferator-activated receptor gamma (Homo sapiens) (UniProt P37231); test: qHTS assay for small molecule agonists of peroxisome proliferator-activated receptor gamma signaling (AID 588536; active = well fitted curve in the direction sought with a large enough effect in the signal ratio, with a control signal flat, not every such curve was filed as active; the % refers to the signal ratio;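 note: 0% = DMSO basal wells and 100% = rosiglitazone at 2 µM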)
Method in brief: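 Test agents, titrated, stimulated HEK293 UAS-bla cells overnight (16 h, 37 C). Substrate CCF4 was then added for two hours at room temperature before fluorescence reading.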

[16] = molecular target: Thyroid hormone receptor beta (Homo sapiens) (UniProt P10828); test: qHTS assay for small molecule agonists of thyroid hormone receptor beta signaling (AID 588545; calls by dose curve;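 note: 0% = DMSO only and 100% = 10 nM T3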)
Method in brief: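 Beta-lactamase reporter activity under TR response element control is measured in HEK 293 cells after 18 hrs compound exposure. Signal is ratiometric CCF4 fluorescence, 460/530 nm.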

[17] = qHTS assay for small molecule antagonists of retinoid X receptor alpha signaling (AID 588546; active = well fitted inhibition curve with a large enough effect in the signal ratio, with a control signal flat, not every such curve was filed as active; the % refers to the signal ratio;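 note: cells stimulated with 9-cis-retinoic acid as agonist; % is set by controls: 0 for no effect and ±100 for the full control effect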); conditions: HEK293T RXRa-UAS-bla, beta-lactamase ratio, antagonist mode; measured here: W530 green channel, cytotoxicity proxy
Method in brief: (§1)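 Beta-lactamase reporter inhibition, read as CCF4 fluorescence ratio (ex 405, em 460/530 nm) after 2 h at RT. HEK293T UAS-bla cells, 2500/well, were stimulated with 9-cis-RA at 500 or 100 nM final alongside test compound for 18 h at 37 C.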

[18] = molecular target: Retinoic acid receptor RXR-alpha (Homo sapiens) (UniProt P19793); test: as above; conditions: HEK293T RXRa-UAS-bla, beta-lactamase ratio, antagonist mode
Method in brief: as §1

[19] = molecular target: Thyroid hormone receptor beta (Homo sapiens) (UniProt P10828); test: qHTS assay for small molecule antagonists of thyroid hormone receptor beta signaling (AID 588547; active = well fitted inhibition curve with a large enough effect in the signal ratio, with a control signal flat, not every such curve was filed as active; the % refers to the signal ratio;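 note: cells stimulated with 0.4 nM T3 agonist during compound exposure; % is set by controls: 0 for no effect and ±100 for the full control effect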); conditions: TR-UAS-bla HEK293, beta-lactamase ratio, antagonist mode, 18 h
Method in brief: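 TR-UAS-bla GripTite HEK293 cells in 2% charcoal/dextran FBS medium were preincubated 4 h at 37 C, given compound (0.59 nM to 92 uM) plus 0.4 nM T3 (final) for 18 h, then CCF4 for 2 h at RT; Hill fit gave IC50.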

[20] = qHTS assay for small molecule disruptors of the mitochondrial membrane potential - 1 hr assay (AID 651754; calls by dose curve; note: nearly all actives have a fitted effect of over 35% in size; note: potency is the fitted concentration of half-maximal effect)
Method in brief: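 Steps: seed HepG2 cells and let attach overnight; pin-transfer compound or vehicle; incubate 1 hr at 37C; add Mito-MPS dye for 30 min; read two-channel fluorescence for monomer and aggregate forms.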

Retinoic acid receptor RXR-alpha (Homo sapiens), sequence (P19793 whole entry, looked up): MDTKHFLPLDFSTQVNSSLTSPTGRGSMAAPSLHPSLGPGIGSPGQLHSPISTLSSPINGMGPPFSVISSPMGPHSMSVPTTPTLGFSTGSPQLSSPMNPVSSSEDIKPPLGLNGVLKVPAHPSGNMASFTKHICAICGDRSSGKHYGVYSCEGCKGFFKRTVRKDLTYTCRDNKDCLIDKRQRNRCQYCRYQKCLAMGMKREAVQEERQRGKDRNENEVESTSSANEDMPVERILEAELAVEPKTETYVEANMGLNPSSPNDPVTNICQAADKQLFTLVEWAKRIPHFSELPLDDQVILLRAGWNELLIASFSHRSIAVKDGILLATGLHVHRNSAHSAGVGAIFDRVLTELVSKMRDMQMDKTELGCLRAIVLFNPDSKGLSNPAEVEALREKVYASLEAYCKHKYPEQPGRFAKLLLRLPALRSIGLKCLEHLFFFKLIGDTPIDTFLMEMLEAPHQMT
Glucocorticoid receptor (Homo sapiens), sequence (P04150 whole entry, looked up): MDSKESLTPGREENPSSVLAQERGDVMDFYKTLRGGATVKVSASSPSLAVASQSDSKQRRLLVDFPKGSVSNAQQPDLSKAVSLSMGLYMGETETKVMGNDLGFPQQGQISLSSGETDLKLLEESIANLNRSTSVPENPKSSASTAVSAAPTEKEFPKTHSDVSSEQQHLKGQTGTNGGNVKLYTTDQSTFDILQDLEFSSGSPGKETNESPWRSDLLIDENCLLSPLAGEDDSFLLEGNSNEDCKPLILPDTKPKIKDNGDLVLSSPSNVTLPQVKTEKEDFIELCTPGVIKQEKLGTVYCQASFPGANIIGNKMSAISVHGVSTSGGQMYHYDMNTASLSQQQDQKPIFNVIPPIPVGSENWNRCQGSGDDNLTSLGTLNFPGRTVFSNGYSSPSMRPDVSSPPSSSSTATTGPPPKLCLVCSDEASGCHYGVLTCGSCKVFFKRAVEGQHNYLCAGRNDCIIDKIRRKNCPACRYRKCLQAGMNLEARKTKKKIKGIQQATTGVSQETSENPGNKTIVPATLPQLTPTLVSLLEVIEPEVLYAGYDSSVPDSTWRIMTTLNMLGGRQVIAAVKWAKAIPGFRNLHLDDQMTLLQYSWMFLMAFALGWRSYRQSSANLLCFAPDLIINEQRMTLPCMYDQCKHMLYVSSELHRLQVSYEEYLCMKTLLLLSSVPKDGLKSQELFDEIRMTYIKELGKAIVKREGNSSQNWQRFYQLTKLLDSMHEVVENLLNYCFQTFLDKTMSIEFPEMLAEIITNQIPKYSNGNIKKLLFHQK
Thyroid hormone receptor beta (Homo sapiens), sequence (P10828 whole entry, looked up): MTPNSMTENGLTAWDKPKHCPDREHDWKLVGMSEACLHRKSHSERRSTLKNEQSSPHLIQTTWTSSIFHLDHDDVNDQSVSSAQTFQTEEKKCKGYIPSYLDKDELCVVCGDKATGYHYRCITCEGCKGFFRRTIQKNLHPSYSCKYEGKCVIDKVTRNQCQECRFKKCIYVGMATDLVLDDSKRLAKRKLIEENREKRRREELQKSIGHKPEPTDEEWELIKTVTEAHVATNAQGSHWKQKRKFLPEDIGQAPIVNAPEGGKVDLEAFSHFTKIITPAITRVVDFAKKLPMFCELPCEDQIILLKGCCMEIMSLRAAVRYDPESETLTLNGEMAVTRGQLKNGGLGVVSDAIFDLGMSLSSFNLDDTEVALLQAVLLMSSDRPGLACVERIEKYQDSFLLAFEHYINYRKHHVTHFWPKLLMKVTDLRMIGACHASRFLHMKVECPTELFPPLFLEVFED
Peroxisome proliferator-activated receptor gamma (Homo sapiens), sequence (P37231 whole entry, looked up): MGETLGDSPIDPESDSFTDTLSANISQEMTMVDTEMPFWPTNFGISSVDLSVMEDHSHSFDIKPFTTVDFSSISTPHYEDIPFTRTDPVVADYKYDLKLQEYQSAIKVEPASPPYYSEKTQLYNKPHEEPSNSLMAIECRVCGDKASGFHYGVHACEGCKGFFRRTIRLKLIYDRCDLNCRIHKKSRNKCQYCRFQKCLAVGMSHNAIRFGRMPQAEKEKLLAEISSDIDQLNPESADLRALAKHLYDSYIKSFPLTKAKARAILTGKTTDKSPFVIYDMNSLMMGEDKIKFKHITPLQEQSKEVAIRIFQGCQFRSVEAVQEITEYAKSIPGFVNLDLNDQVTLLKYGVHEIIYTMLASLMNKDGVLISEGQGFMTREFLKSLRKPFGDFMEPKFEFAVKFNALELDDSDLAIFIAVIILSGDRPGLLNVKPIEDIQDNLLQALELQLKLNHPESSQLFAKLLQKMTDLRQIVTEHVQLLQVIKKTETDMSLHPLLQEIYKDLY
Cytochrome P450 3A4 (Homo sapiens), sequence (P08684 whole entry, looked up): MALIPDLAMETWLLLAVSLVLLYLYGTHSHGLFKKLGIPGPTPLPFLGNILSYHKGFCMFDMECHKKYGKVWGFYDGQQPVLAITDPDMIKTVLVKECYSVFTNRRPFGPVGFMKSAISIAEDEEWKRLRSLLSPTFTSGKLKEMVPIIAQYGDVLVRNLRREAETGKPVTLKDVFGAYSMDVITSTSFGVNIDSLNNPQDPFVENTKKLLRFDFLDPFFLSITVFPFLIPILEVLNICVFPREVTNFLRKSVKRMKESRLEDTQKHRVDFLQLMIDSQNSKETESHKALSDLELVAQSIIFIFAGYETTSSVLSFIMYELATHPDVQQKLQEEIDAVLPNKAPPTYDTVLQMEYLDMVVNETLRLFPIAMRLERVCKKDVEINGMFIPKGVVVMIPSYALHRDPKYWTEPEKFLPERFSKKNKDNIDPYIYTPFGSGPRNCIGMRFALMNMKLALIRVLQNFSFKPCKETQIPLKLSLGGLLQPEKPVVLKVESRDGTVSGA

CN1C2CCC1CC(OC(=O)C(CO)c1ccccc1)C2 (stereo unspecified)
108%: growth, % of control [1]

O=C1c2cccc(O)c2C(=O)c2c(O)cc(CO)cc21
568%: growth, % of control [1]

CC[C@H](C=C[C@@H](C)[C@H]1CC[C@H]2[C@@H]3CC=C4C[C@@H](O)CC[C@]4(C)[C@@H]3CC[C@]12C)C(C)C
89% [at 9.64 µM]: growth, % of control [1]

O=C1Nc2ccc(I)cc2/C1=C/c1cc(Br)c(O)c(Br)c1
inactive: Potency [2]

O=C(O)c1ccccc1C(=O)Nc1ccc(-c2ccccc2)cc1
87.2%: growth, % of control [1]

C=C(C)[C@@H]1CC[C@]2(C(=O)O)CC[C@]3(C)[C@H](CC[C@@H]4[C@@]5(C)CC[C@H](O)C(C)(C)[C@@H]5CC[C@]43C)[C@@H]12
208%: growth, % of control [1]

CCCNC(=O)Nc1ccc(Oc2ncnc3cc(OC)c(OC)cc23)cc1Cl
34.8%: growth, % of control [1]

O=c1cc(-c2ccc(O)c(O)c2)oc2cc(O)cc(O)c12
inactive: Potency [2]

N#C/C(=C\c1ccc(O)c(O)c1)C(=O)NCCCNC(=O)/C(C#N)=C/c1ccc(O)c(O)c1
active: Potency [3] 2.24 µM

CC(C)COC(=O)c1ccccc1C(=O)OCC(C)C
-12.2%: max response [17]
inactive: activity change, negative = cytotoxicity [4] -12.6% | activity change, negative = cytotoxicity [5] -26.2% | outcome [6] | outcome [7] | outcome [8] | outcome [9] | Potency [10] | outcome [11] | Potency [12] | outcome [13] | Potency [14] | outcome [15] | Potency [16] | max response [18] 12.8% | activity change % (negative = inhibition) [19] 9.26% | Potency [20]

CCCCCCCCCC[Si](C)(C)CCC(=O)NC(Cc1ccc(C)cc1)c1ccccc1 (stereo unspecified)
active: Potency [3] 3.16 µM

Oc1ccccc1O
active: Potency [10] 20 µM | Potency [12] 15.8 µM | Potency [3] 10 µM | Potency [14] 35.5 µM
inactive: Potency [2]

COc1cc([C@@H]2c3cc4c(cc3[C@H](O)C3COC(=O)[C@@H]32)OCO4)cc(OC)c1OC (stereo partly specified)
active: Potency [3] 11.2 µM

Oc1ccccc1Cl
inactive: activity change, negative = cytotoxicity [4] -11.6% | activity change, negative = cytotoxicity [5] -20.7% | outcome [6] | outcome [7] | outcome [8] | outcome [9] | Potency [10] | outcome [11] | Potency [12] | outcome [13] | Potency [14] | outcome [15] | Potency [16] | max response [18] 10.4% | activity change % (negative = inhibition) [19] -7.68% | Potency [20]
-10.5%: max response [17]

COC1=CC(=O)OC(CCc2ccc3c(c2)OCO3)C1 (stereo unspecified)
inactive: activity change, negative = cytotoxicity [4] -20.1% | outcome [6] | Potency [2] | outcome [7] | outcome [8] | outcome [9] | outcome [11] | outcome [13] | outcome [15] | Potency [16] | activity change % (negative = inhibition) [19] -2% | Potency [20]

CCOC(=O)c1ccccc1N
-2.66%: max response [17]
inactive: activity change, negative = cytotoxicity [4] 3.3% | activity change, negative = cytotoxicity [5] -0.518% | outcome [6] | outcome [7] | outcome [8] | outcome [9] | Potency [10] | outcome [11] | Potency [12] | outcome [13] | Potency [14] | outcome [15] | Potency [16] | max response [18] 10.1% | activity change % (negative = inhibition) [19] 5.04% | Potency [20]

Nc1nc2ccc(Cl)cc2c2nc(-c3ccco3)nn12
active: Potency [3] 11.2 µM

CN1[C@@H](CC(=O)c2ccccc2)CCC[C@H]1C[C@H](O)c1ccccc1
active: Potency [3] 3.98 µM

c1ccc(Nc2ccc3ccccc3c2)cc1
active: Potency [20] 37.6 µM
-7.73% and -2.18%: max response [17]
inactive: activity change, negative = cytotoxicity [5] -27% | Potency [2] | outcome [7] | outcome [8] | outcome [9] | Potency [10] | outcome [11] | Potency [12] | outcome [13] | Potency [14] | outcome [15] | Potency [16] | max response [18] 4.38% and -18.9% | activity change % (negative = inhibition) [19] -6.28%

Brc1c(Br)c(Br)c2n[nH]nc2c1Br
inactive: Potency [2]

CC(=O)/C=C/c1ccccc1
active: activity change, negative = cytotoxicity [5] -123%
-5.45%: max response [17]
inactive: activity change, negative = cytotoxicity [4] -5.72% | outcome [6] | outcome [7] | outcome [8] | outcome [9] | Potency [10] | outcome [11] | Potency [12] | outcome [13] | Potency [14] | outcome [15] | max response [18] 11.5% | Potency [20]

c1ccc2c(c1)-c1cccc3cccc-2c13
inactive: activity change, negative = cytotoxicity [4] -25.7% | activity change, negative = cytotoxicity [5] -24% | outcome [6] | outcome [7] | outcome [8] | outcome [9] | Potency [10] | outcome [11] | Potency [12] | Potency [16] | max response [18] -2.14% | activity change % (negative = inhibition) [19] 3.57%
-3.55%: max response [17]
